# Reference: the supplement of paper PMC10849652
# The full data set covers some 8,800 targets. This sample favours those with a hit. About 0.5% of all pairs of compound and target were hits. Unmarked numbers belong to inactive results.
# Experiments:
# Test in all cases: log2 fold change, soluble protein after heating vs DMSO (PISA); higher = thermal stabilisation; K562 lysate, 10 uM; active = over 0.2 and 3.5 SD of the protein, either way, in both replicates (recomputed)
# nilotinib = compound: Cc1cn(-c2cc(NC(=O)c3ccc(C)c(Nc4nccc(-c5cccnc5)n4)c3)cc(C(F)(F)F)c2)cn1 [nilotinib]
# Method in brief: (§1)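 Pellets of K562 cells were dounce-homogenised in PBS pH 7.4 with 1 mM MgCl2, and the crude extract was held at 1 mg/mL protein for a 30 min treatment with 10 μM compound. Aliquots were heated for 3 min over 48°C-58°C and pooled before NP-40 was added to 0.5% at 4°C. The supernatant from 21,000xg for 90 min was quantified by TMTpro 16plex LC-MS/MS with channel sums equalised. Values are reported from duplicates as log-two fold change in thermal stability relative to solvent controls.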
# [1] = compound: Cc1nc(Nc2n[nH]c3c2CN(C(=O)N[C@H](CN(C)C)c2ccccc2)C3(C)C)c2sccc2n1
# Method in brief: as §1
# dasatinib = compound: Cc1nc(Nc2ncc(C(=O)Nc3c(C)cccc3Cl)s2)cc(N2CCN(CCO)CC2)n1 [dasatinib]
# Method in brief: as §1
# [2] = compound: Cc1ncc(-c2ccnc(Nc3ccc(S(C)(=O)=O)cc3)n2)n1C(C)C
# Method in brief: as §1
# [3] = compound: Cn1cc(-c2ccc3c(c2)CCN3C(=O)Cc2cccc(C(F)(F)F)c2)c2c(N)ncnc21
# Method in brief: as §1
# quisinostat = compound: Cn1cc(CNCC2CCN(c3ncc(C(=O)NO)cn3)CC2)c2ccccc21 [quisinostat]
# Method in brief: as §1
# tipifarnib = compound: Cn1cncc1[C@@](N)(c1ccc(Cl)cc1)c1ccc2c(c1)c(-c1cccc(Cl)c1)cc(=O)n2C [tipifarnib]
# Method in brief: as §1
# [4] = compound: NC(=O)Nc1cc(-c2cccc(F)c2)sc1C(=O)N[C@H]1CCCNC1
# Method in brief: as §1
# [5] = compound: NC(=O)c1cnc(N[C@@H]2CCCC[C@@H]2N)nc1Nc1cccc(-n2nccn2)c1
# Method in brief: as §1
# [6] = compound: NC1(c2ccc(-c3nc4ccn5c(=O)[nH]nc5c4cc3-c3ccccc3)cc2)CCC1
# Method in brief: as §1
# [7] = compound: NCC(=O)Nc1ccc(-n2nc(C(F)(F)F)cc2-c2ccc3c(ccc4ccccc43)c2)cc1
# Method in brief: as §1
# vorinostat = compound: O=C(CCCCCCC(=O)Nc1ccccc1)NO [vorinostat]
# Method in brief: as §1
# silmitasertib = compound: O=C(O)c1ccc2c(c1)nc(Nc1cccc(Cl)c1)c1ccncc12 [silmitasertib]
# Method in brief: as §1
# [8] = compound: O=C1NC(=O)C(c2cnc3ccccn23)=C1c1cn2c3c(cc(F)cc13)CN(C(=O)N1CCCCC1)CC2
# Method in brief: as §1
# entospletinib = compound: c1cn2cc(-c3ccc4cn[nH]c4c3)nc(Nc3ccc(N4CCOCC4)cc3)c2n1 [entospletinib]
# Method in brief: as §1
# UniProt P40227, sequence (P40227 whole entry, looked up): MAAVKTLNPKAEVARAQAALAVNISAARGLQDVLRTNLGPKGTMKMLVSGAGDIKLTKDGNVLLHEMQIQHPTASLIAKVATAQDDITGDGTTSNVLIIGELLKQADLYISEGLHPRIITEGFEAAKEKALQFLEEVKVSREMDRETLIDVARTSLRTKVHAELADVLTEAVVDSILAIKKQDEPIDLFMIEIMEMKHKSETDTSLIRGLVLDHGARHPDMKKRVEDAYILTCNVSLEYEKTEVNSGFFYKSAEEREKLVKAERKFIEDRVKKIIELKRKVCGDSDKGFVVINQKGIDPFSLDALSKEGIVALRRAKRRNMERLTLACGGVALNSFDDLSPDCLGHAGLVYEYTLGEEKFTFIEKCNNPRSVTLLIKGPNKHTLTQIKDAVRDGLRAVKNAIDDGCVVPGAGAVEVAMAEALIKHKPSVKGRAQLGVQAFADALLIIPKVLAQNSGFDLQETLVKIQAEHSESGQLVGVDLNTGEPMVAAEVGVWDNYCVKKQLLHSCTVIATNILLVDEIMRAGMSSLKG
# UniProt Q96JB5, sequence (Q96JB5 whole entry, looked up): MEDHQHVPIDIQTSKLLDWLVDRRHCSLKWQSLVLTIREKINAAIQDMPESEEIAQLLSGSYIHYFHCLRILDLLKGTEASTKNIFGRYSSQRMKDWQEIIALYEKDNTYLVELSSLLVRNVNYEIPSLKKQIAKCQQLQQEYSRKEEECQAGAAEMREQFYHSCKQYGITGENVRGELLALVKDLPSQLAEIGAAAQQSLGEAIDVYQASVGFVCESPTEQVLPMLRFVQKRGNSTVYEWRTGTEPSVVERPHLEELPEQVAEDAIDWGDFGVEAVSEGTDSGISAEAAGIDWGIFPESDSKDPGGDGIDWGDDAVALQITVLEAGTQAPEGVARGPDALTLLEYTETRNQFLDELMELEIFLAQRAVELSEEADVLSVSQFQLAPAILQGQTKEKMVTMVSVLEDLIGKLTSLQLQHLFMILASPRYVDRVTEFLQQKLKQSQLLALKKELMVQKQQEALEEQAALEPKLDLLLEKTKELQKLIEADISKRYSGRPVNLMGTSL
# UniProt Q96B23, sequence (Q96B23 whole entry, looked up): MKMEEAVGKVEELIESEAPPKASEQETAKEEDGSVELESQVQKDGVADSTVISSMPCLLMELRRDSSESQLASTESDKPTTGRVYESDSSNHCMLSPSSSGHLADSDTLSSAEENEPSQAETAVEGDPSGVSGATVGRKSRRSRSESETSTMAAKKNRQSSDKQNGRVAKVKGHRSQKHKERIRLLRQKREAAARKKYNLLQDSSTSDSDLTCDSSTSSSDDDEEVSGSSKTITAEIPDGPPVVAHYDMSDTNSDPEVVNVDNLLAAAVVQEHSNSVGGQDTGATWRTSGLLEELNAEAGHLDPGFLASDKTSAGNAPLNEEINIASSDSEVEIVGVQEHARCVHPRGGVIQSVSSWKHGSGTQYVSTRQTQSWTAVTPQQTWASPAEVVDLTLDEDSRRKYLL
# UniProt Q8N5S9, sequence (Q8N5S9 whole entry, looked up): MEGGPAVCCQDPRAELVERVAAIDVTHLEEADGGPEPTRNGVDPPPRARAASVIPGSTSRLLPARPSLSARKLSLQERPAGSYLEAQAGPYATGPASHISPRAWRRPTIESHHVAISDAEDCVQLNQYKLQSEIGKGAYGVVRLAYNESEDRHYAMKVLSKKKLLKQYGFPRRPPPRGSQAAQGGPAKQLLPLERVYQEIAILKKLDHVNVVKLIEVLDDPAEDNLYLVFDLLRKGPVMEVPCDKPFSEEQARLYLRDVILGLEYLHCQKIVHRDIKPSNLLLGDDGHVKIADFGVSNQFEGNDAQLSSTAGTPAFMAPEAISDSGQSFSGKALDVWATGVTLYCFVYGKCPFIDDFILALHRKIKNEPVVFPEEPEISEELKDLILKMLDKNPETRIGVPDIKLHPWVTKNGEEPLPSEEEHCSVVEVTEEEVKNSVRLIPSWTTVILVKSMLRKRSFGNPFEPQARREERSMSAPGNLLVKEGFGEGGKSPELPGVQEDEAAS
# UniProt Q6P1S2, sequence (Q6P1S2 whole entry, looked up): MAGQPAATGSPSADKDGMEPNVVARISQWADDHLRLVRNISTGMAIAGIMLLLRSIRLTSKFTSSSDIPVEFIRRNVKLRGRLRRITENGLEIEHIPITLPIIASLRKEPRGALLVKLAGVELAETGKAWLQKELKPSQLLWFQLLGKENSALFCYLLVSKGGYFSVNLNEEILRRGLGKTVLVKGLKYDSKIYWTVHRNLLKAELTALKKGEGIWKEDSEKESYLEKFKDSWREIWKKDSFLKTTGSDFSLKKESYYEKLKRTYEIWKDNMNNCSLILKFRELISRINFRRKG
# UniProt Q86WA6, sequence (Q86WA6 whole entry, looked up): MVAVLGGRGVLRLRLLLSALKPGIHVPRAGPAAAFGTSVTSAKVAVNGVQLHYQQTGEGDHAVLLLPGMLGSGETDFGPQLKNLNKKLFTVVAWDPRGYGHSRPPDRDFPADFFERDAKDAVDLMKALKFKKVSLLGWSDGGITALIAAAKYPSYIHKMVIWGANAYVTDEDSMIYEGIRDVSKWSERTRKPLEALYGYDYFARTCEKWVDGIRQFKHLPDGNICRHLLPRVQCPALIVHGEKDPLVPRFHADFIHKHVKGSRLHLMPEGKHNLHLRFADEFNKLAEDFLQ
# UniProt O75081, sequence (O75081 whole entry, looked up): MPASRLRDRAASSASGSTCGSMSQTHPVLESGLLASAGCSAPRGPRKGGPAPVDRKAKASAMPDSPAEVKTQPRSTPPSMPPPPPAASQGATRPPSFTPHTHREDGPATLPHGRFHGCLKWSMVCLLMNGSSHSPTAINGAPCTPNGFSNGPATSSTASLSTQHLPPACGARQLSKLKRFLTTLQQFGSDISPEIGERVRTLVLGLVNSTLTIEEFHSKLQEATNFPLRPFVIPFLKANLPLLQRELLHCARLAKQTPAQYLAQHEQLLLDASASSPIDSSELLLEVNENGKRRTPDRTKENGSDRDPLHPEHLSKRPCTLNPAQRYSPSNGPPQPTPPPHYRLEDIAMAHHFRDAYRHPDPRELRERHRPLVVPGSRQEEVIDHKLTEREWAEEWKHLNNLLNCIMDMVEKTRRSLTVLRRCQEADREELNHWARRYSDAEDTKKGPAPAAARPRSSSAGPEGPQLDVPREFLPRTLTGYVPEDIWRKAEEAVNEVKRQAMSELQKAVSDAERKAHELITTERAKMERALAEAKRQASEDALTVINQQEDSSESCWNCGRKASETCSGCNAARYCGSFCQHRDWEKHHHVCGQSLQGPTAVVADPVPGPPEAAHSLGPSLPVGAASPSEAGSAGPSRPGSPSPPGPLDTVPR
# UniProt Q92879, sequence (Q92879 whole entry, looked up): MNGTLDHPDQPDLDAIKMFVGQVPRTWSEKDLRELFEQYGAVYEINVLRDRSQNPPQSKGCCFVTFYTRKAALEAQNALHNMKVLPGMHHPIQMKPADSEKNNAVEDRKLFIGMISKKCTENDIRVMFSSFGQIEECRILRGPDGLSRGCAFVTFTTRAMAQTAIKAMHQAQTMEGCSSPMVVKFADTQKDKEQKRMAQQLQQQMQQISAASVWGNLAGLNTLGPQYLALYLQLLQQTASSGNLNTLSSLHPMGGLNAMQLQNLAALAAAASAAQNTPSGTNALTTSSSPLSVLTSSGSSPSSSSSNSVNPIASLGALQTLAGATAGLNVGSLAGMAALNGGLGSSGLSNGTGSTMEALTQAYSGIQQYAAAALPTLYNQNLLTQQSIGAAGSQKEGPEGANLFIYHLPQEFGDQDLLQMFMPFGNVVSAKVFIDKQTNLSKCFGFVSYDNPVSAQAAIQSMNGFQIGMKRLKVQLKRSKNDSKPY
# UniProt P21127, sequence (P21127 whole entry, looked up): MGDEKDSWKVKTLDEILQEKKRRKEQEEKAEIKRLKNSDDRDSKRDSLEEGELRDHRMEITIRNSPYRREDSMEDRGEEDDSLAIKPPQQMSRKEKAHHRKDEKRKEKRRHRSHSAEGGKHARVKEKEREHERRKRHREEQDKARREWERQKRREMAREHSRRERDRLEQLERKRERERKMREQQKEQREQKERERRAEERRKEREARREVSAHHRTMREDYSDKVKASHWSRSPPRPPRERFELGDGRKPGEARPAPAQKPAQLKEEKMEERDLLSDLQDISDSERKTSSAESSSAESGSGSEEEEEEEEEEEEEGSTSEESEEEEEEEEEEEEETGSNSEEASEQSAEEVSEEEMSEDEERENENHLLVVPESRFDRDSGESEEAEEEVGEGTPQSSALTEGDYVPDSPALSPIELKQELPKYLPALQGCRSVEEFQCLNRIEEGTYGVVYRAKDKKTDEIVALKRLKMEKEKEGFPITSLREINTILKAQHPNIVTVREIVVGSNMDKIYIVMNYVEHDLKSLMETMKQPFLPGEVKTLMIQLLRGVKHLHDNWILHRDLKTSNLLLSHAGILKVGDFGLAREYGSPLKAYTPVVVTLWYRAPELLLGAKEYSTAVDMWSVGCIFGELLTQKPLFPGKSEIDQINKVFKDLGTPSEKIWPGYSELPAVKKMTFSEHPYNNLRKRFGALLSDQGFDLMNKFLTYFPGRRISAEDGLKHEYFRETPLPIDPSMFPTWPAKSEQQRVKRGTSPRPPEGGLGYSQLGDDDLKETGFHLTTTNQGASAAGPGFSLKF
# UniProt Q8WYN0, sequence (Q8WYN0 whole entry, looked up): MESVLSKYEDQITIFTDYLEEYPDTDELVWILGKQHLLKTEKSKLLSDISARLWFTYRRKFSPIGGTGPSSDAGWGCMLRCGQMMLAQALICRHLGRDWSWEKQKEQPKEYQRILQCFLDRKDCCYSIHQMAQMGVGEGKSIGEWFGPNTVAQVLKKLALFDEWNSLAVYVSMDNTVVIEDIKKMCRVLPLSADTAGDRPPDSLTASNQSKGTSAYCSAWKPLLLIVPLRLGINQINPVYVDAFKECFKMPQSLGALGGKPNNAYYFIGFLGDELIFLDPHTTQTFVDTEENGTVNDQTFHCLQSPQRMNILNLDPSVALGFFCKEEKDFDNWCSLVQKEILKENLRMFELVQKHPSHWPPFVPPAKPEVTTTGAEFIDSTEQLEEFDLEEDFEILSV
Target,log2 fold change (nilotinib),log2 fold change [1],log2 fold change (dasatinib),log2 fold change [2],log2 fold change [3],log2 fold change (quisinostat),log2 fold change (tipifarnib),log2 fold change [4],log2 fold change [5],log2 fold change [6],log2 fold change [7],log2 fold change (vorinostat),log2 fold change (silmitasertib),log2 fold change [8],log2 fold change (entospletinib)
BCKDK (UniProt O14874),0.008,0.001,0.023,-0.061,0.058,0.094,-0.058,-0.092,-0.029,0.052,-0.01,0.025,0.052,-0.271 (active),-0.053
CCNA2 (UniProt P20248),-0.014,0.064,0.04,0.234 (active),-0.051,-0.086,-0.015,0.005,0.063,-0.021,0.005,0.075,-0.06,-0.026,-0.011
CELF1 isoform 4 (UniProt Q92879),-0.022,0.042,-0.025,0,0,0.021,-0.013,0.037,0.033,0.067,0.065,-0.347 (active),0.019,0.022,0.013
CCT6A (UniProt P40227),-0.003,-0.004,-0.001,-0.007,0.001,0.037,0.014,-0.005,0.003,0.005,0.004,0.049,-0.005,0.012,0.024
CARD11 (UniProt Q9BXL7),-0.047,0.04,-0.053,0.043,0.004,-0.031,-0.015,0.025,0.048,0.009,-0.113,-0.406 (active),0.001,0.004,-0.031
CDC7 (UniProt O00311),-0.049,0.028,0.029,0.059,0.001,-0.047,-0.009,0.015,-0.022,-0.016,0.086,-0.152,-0.077,-0.01,0.007
CDC25C (UniProt P30307),0.039,-0.037,0.042,-0.048,0.004,0.056,-0.004,0.025,0.015,0.05,-0.019,-0.271 (active),0.009,0.026,-0.01
C3orf33 (UniProt Q6P1S2),-0.105,-0.15,-0.013,0.009,-0.072,-0.14,0.007,0.274,0.094,0.123,-0.085,-0.118,-0.137,0.023,–
CDK11B (UniProt P21127),-0.006,-0.015,-0.028,0.087,0.068,-0.023,0.01,0.018,0.009,-0.018,0.009,-0.115,0.065,-0.023,0.255 (active)
CAMKK1 isoform 2 (UniProt Q8N5S9),-0.013,0.144,0.05,0.064,0.189,-0.072,-0.064,0.047,-0.002,0.007,0.006,-0.255,0.072,-0.007,-0.078
CBFA2T3 (UniProt O75081),-0.018,0.02,-0.026,-0.019,-0.008,-0.07,-0.047,0.043,0,0.001,-0.004,-0.4 (active),0.009,-0.019,-0.012
ATG4A (UniProt Q8WYN0),-0.022,0.018,-0.064,0.037,-0.038,-0.042,-0.015,0.096,-0.02,0,-0.059,-0.543 (active),0.034,0.001,0.004
CALM2 (UniProt P0DP24),-0.009,0.014,-0.013,0.022,-0.001,-0.178,0.016,-0.053,-0.014,-0.06,0.008,-0.027,0.064,-0.121,-0.048
ATRIP (UniProt Q8WXE1),-0.014,-0.028,-0.059,0.071,0.045,-0.03,-0.049,-0.007,0.01,0.032,-0.088,-0.28,0.229,0.039,-0.009
CDK5RAP3 isoform 4 (UniProt Q96JB5),0.003,-0.016,-0.067,0.006,0.045,-0.03,-0.043,0.023,0.026,-0.007,0.046,0.026,0.068,0,0.012
CDK16 isoform 2 (UniProt Q00536),0.043,0.412,0.033,0.433 (active),-0.033,-0.044,-0.01,-0.016,0.081,-0.124,0.006,0.055,0.446 (active),0.603 (active),-0.05
C18orf25 (UniProt Q96B23),0.139,-0.014,-0.022,-0.018,0.082,-0.007,0.003,0,0.011,-0.008,0.03,0.089,-0.147,-0.034,0.036
CDK8 (UniProt P49336),-0.025,-0.037,-0.054,0.119,-0.032,-0.05,-0.209,0.018,-0.006,-0.033,-0.008,-0.057,0.226,-0.053,–
CAMLG (UniProt P49069),0.048,-0.082,0.017,-0.069,0.064,0.01,-0.084,0.005,-0.009,0.046,-0.009,-0.15,-0.027,0.006,0.001
BPHL (UniProt Q86WA6),-0.049,0.084,0.008,-0.043,0.055,-0.02,0.01,-0.03,0.016,0.022,-0.093,0.143,0.049,-0.006,0.028
ATM (UniProt Q13315),-0.019,-0.019,-0.071,0.084,0.038,0.039,0.009,0.009,0.039,0.008,0.058,-0.093,0.118,-0.033,0.036
